Experimental data as given in PubChem BioAssay AID1159580 (chemical genetic matrix, 2015).
Out of some 5,500 compounds screened, about 2,000 (36%) were called active. Not shown: some 18% with an inconclusive outcome. Rule as the data show it: active = normalized growth mostly below about 0.91 (no sharp cut-off); inconclusive = no clear call, values can overlap the other calls; inactive = mostly above about 0.92. The list shows a part of the results.

Assay: chemical genetic growth profiling, strain panel (AID 1159580);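 also: tested at 20 µM; growth read once vehicle control cultures reached saturation at 30 °C; 1 = growth at the plate median or of vehicle wells; lower values mean less growth of the strain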
Details: S. cerevisiae deletion strains, growth OD
[1] = locus YDL101C, strain DUN1, stronger effect = lower value
[2] = locus YHR030C, strain SLT2, stronger effect = lower value

Measured: normalized growth

CCN(CCS(=O)(=O)c1ccc(C)cc1)S(=O)(=O)c1ccccc1
inactive: locus YAL013W, strain DEP1, stronger effect = lower value 1.02 | locus YBR229C, strain ROT2, stronger effect = lower value 1.01 | locus YCL061C, strain MRC1, stronger effect = lower value 0.988 | [1] 0.991 | locus YDL134C, strain PPH21, stronger effect = lower value 0.987 | locus YDR150W, strain NUM1, stronger effect = lower value 1.01 | locus YEL061C, strain CIN8, stronger effect = lower value 0.987 | locus YGR078C, strain PAC10, stronger effect = lower value 0.998 | locus YGR229C, strain SMI1, stronger effect = lower value 0.999 | [2] 0.993 | locus YHR087W, strain rtc3, stronger effect = lower value 0.994 | locus YJR043C, strain POL32, stronger effect = lower value 1 | locus YJR075W, strain HOC1, stronger effect = lower value 0.995 | locus YKL190W, strain CNB1, stronger effect = lower value 0.998 | locus YLR039C, strain RIC1, stronger effect = lower value 1.05 | locus YLR058C, strain SHM2 (second series), stronger effect = lower value 0.998 | locus YLR085C, strain ARP6, stronger effect = lower value 1.06 | locus YLR262C, strain YPT6, stronger effect = lower value 1.05 | locus YML094W, strain GIM5, stronger effect = lower value 1.03 | locus YMR219W, strain ESC1, stronger effect = lower value 1.01 | locus YMR263W, strain SAP30, stronger effect = lower value 0.988 | locus YMR307W, strain GAS1, stronger effect = lower value 0.969 | locus YNL153C, strain GIM3, stronger effect = lower value 0.984 | locus YNL298W, strain CLA4 (second series), stronger effect = lower value 1.01 | locus YNL322C, strain KRE1, stronger effect = lower value 1.01 | locus YNR030W, strain Alg12, stronger effect = lower value 0.99 | locus YPL055C, strain LGE1, stronger effect = lower value 1.06 | locus YPL241C, strain CIN2, stronger effect = lower value 1 | locus YPR135W, strain CTF4, stronger effect = lower value 0.943

O=c1[nH][nH]c(=O)n1CCCc1cc2cccc3ccc4cccc1c4c32
inactive: locus YAR019C, strain CDC15, stronger effect = lower value 1 | locus YBL105C, strain PKC1, stronger effect = lower value 0.987 | locus YBR135W, strain CKS1, stronger effect = lower value 0.998 | locus YBR136W, strain MEC1, stronger effect = lower value 0.988 | locus YBR160W, strain CDC28, stronger effect = lower value 0.994 | locus YDL017W, strain CDC7, stronger effect = lower value 0.994 | locus YDL028C, strain MPS1, stronger effect = lower value 0.992 | [1] 0.984 | locus YDL108W, strain KIN28, stronger effect = lower value 0.988 | locus YDL132W, strain cdc53, stronger effect = lower value 0.99 | locus YDL214C, strain PRR2, stronger effect = lower value 0.968 | locus YDR052C, strain DBF4, stronger effect = lower value 0.991 | locus YDR054C, strain cdc34, stronger effect = lower value 0.994 | locus YDR226W, strain ADK1, stronger effect = lower value 0.995 | locus YDR477W, strain SNF1, stronger effect = lower value 0.979 | locus YER123W, strain YCK3, stronger effect = lower value 0.949 | locus YER133W, strain GLC7, stronger effect = lower value 0.97 | locus YFL009W, strain cdc4, stronger effect = lower value 0.994 | locus YFL029C, strain CAK1, stronger effect = lower value 0.999 | locus YFR003C, strain YPI1, stronger effect = lower value 0.981 | locus YFR019W, strain FAB1, stronger effect = lower value 0.935 | locus YFR028C, strain CDC14, stronger effect = lower value 0.987 | locus YGR040W, strain KSS1, stronger effect = lower value 0.95 | locus YGR052W, strain FMP48, stronger effect = lower value 0.936 | locus YGR092W, strain DBF2, stronger effect = lower value 0.9 | [2] 1.02 | locus YHR079C, strain IRE1, stronger effect = lower value 1 | locus YHR082C, strain KSP1, stronger effect = lower value 0.986 | locus YHR205W, strain SCH9, stronger effect = lower value 0.915 | locus YIL147C, strain SLN1, stronger effect = lower value 0.983 | locus YJL095W, strain BCK1, stronger effect = lower value 0.873 | locus YJL128C, strain PBS2, stronger effect = lower value 0.952 | locus YJL157C, strain FAR1, stronger effect = lower value 0.99 | locus YJR016C, strain ILV3, stronger effect = lower value 0.997 | locus YJR066W, strain TOR1 (second series), stronger effect = lower value 0.927 | locus YJR066W, strain TOR1, stronger effect = lower value 0.964 | locus YKL048C, strain ELM1, stronger effect = lower value 0.956 | locus YKL067W, strain YNK1, stronger effect = lower value 0.971 | locus YKL101W, strain HSL1, stronger effect = lower value 0.937 | locus YKL193C, strain SDS22, stronger effect = lower value 0.992 | locus YKL203C, strain TOR2, stronger effect = lower value 0.985 | locus YLR113W, strain HOG1, stronger effect = lower value 0.922 | locus YLR133W, strain CKI1, stronger effect = lower value 0.952 | locus YLR403W, strain SFP1, stronger effect = lower value 0.908 | locus YML070W, strain DAK1, stronger effect = lower value 0.942 | locus YMR001C, strain CDC5, stronger effect = lower value 0.992 | locus YMR205C, strain PFK2 (second series), stronger effect = lower value 0.973 | locus YMR277W, strain FCP1, stronger effect = lower value 0.989 | locus YNL006W, strain LST8, stronger effect = lower value 0.993 | locus YNL020C, strain ARK1, stronger effect = lower value 0.968 | locus YNL161W, strain CBK1, stronger effect = lower value 0.993 | locus YNL183C, strain NPR1, stronger effect = lower value 0.911 | locus YNL207W, strain RIO2, stronger effect = lower value 0.995 | locus YNL222W, strain SSU72, stronger effect = lower value 0.996 | locus YNL307C, strain MCK1 (second series), stronger effect = lower value 0.909 | locus YOL078W, strain AVO1, stronger effect = lower value 0.993 | locus YOL136C, strain PFK27, stronger effect = lower value 0.94 | locus YOR061W, strain CKA2, stronger effect = lower value 0.975 | locus YOR119C, strain RIO1, stronger effect = lower value 0.993 | locus YOR231W, strain MKK1, stronger effect = lower value 0.972 | locus YOR329C, strain SCD5, stronger effect = lower value 0.991 | locus YPL031C, strain PHO85, stronger effect = lower value 0.961 | locus YPL153C, strain RAD53, stronger effect = lower value 0.963 | locus YPL204W, strain HRR25, stronger effect = lower value 0.941 | locus YPL209C, strain IPL1, stronger effect = lower value 0.988 | locus YPL256C, strain CLN2, stronger effect = lower value 1.08 | locus YPR025C, strain CCL1, stronger effect = lower value 0.998 | locus YPR106W, strain ISR1, stronger effect = lower value 0.985 | locus YPR111W, strain DBF20, stronger effect = lower value 0.973 | strain NNK1, stronger effect = lower value 0.991 | strain TSCII, stronger effect = lower value 0.994
